Data on 40 sequences can be found in the supplement of paper PMC6555819.

One experiment deals with LXRa:RXRa (NR concentration 270 nM, RXRa partner concentration 90 nM). The experiment is described as follows: PBM binding z-score (relative to random genomic background probes); higher = stronger binding; sequences stand for … in GC…GCGATTGACAGCGTAGAATGAAGG
In outline: (§1)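 Random background probes are the reference for binding z-scores. These scores derive from regression-normalized fluorescence on custom Agilent 4×180K protein-binding microarrays incubated 1 h with ligand-free nuclear receptor dimers. Binding was detected with antibodies against each partner (one per run).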
Sequence TCTTGTAGATCAAGCAGGTTAGGAAAGCCTGAGT showed a PBM binding z-score of 0.11.
The same measure, in the same setting: the value for ATCTCTAGGTAGAGTTCAGTGAAAGATCGATAGA was 1.62; that for GCTTGTAGAGCAAGGTTAAGAAAGACTAAGCTAA was 0.442.
Still for that read-out and setting: the value for CAAACTAGGTCAAATGTCAAAGTCGAGCCAACCA was 4.61.
On the same count and under the same terms, the value for TCATATAGGTATAGGTGAAAGTCGAACGATATGA was 0.366.
As to CAAACTAGGTCAAGAGATCAAAGTCCGCTTCCCG, the PBM binding z-score worked out at 2.88.
Still for that read-out and setting: the value for CCTGCTAGGTCAATCGTCAGCTAAAGCAGCTCGC was 2.19.
As for CGTCAAAGTTCAAGGTAACGTGACAGAAAGCAGC, the PBM binding z-score was 5.39.
Sequence ATCGAAACGTCGAGGTGAGTATAGAGAAAGGGAA yielded a PBM binding z-score of -0.343.
Sequence AGCGAAAGGTCGTGAGGTGAGTATACAGAAAGGC came in with a PBM binding z-score of 3.84.
The sequence CGAACTAGGGCATTGACAGGACAGTGAATAGTAA had a PBM binding z-score of 0.0251.
Still for that read-out and setting: the value for CGGACTGGGGCAAGGTTACCATAACGCACAGCCA was 1.02; that for AGCATGAGGTTACCAAAGATCAGGGAAACGCTTG was 6.48.
On the same count and under the same terms, the value for CTAGCAAGGTGAACAAGGTCGTTGATTACTATTC was 1.17; that for CTACTAAGGTGAACAAGGTCGTTGATTACTATTC was 1.76; that for CGTCCAAGGTCAAAGTTCAGTGAAGAGATGACGG was 6.35.
As to TCTTGTAGATCAATAGAGGGTAAGAAAGTGCGCT, the PBM binding z-score came out at 0.902.
As for ATCGAAAGGTCGTGAGGTGCGTATACAGAAAGGC, the PBM binding z-score was found to be 3.73.
The same measure, in the same setting: the value for CCTATTAGTTGAGCATAAGGGCAACCGAAGCTCG was -0.117; that for TCTTGTAGATCAACAGGAGGTTAAAAAAGATCGA was 2; that for TGAATGAGGTTAAAGTTCAGGGAACGTGGCGTCG was 4.98.
On the same count and under the same terms, the value for ATCTCTAGGTAAGACTCAATTCAGTGAAGAACGC was 0.482.
As to AGTCAAAGTTCATCTAGGTAACGTATGATATGCT, the PBM binding z-score is 5.89.
Still for that read-out and setting: the value for GCTATTAGTAGAAAGGGCAACCGAATGATTCTCG was 0.182; that for ATCCAAAGGTCGAAGGTGAGTATACCCACCCGAA was 4.12; that for TGAATGAGGTTATATGATCAGGGAACGTTGCAAA was 1.48.
With CCTAGTTGGTCAGAAGGTCACACACCGGATATGA, the PBM binding z-score came to 3.45.
Still for that read-out and setting: the value for ATCTCTAGGTAAAAGTTCAGTGAATCCCGAGGAT was 1.4; that for TCGAGTAGGTTAGTTGGGGCATTCAGCCAACATA was -0.106.
For the sequence TCTGCTAGGTCAGTTGGTCAGCTATCGAGCTGCC, the PBM binding z-score is 0.538.
ACAGACAGGTGATGATGGTAACTCAGGCTATCAT gave a PBM binding z-score of -0.0671.
In the case of TAGCATAGGTCATTGGGCCAGTATAGTACGCATC, the PBM binding z-score amounted to 5.02.
Same read-out and setting: the value for CCTACTTGGCCAAGGTCATTGATCAGTCAAAGCA was 4.26; that for CCAGACAGGTGAGAAGGTCACTCAGCCTCGATTA was 2.53.
In the case of ACTAGTAGTTGACTTAGGGCAACCGATACGACGC, the PBM binding z-score is -0.0231.
For ATCTCTAGGTAAGACTCAGTTCAGTGACGAACGC, the PBM binding z-score came to 0.636.
The same measure, in the same setting: the value for ATATATAGGTTATCGGGTCATTCAGTTTGCGCAT was 3.78; that for AGTCAATGTTCACTAGGTAACGTAAGATTCAGCT was -0.205; that for ACTACTTGGTCAGCTGAGGTCACACACAATTCGG was 3.9.
Turning to TCTCTGAGGACACGAAAGGTCAGAGCTCGACATC, the PBM binding z-score is 3.53.

A further experiment concerns LXRa homodimer (NR concentration 270 nM). Described as above. In outline:
as §1
TCTTGTAGATCAAGCAGGTTAGGAAAGCCTGAGT: the PBM binding z-score is -0.571.
Same read-out and setting: the value for ATCTCTAGGTAGAGTTCAGTGAAAGATCGATAGA was 1.28.
As for GCTTGTAGAGCAAGGTTAAGAAAGACTAAGCTAA, the PBM binding z-score was -0.567.
On the same count and under the same terms, the value for CAAACTAGGTCAAATGTCAAAGTCGAGCCAACCA was 1.45.
Turning to TCATATAGGTATAGGTGAAAGTCGAACGATATGA, the PBM binding z-score is -0.346.
On to CAAACTAGGTCAAGAGATCAAAGTCCGCTTCCCG, for which the PBM binding z-score was 0.62.
CCTGCTAGGTCAATCGTCAGCTAAAGCAGCTCGC: the PBM binding z-score was -0.244.
The sequence CGTCAAAGTTCAAGGTAACGTGACAGAAAGCAGC registered a PBM binding z-score of 2.53.
Same read-out and setting: the value for ATCGAAACGTCGAGGTGAGTATAGAGAAAGGGAA was -0.626; that for AGCGAAAGGTCGTGAGGTGAGTATACAGAAAGGC was -0.142.
The same measure, in the same setting: the value for CGAACTAGGGCATTGACAGGACAGTGAATAGTAA was 0.031.
Regarding CGGACTGGGGCAAGGTTACCATAACGCACAGCCA, the PBM binding z-score is -0.284.
Same read-out and setting: the value for AGCATGAGGTTACCAAAGATCAGGGAAACGCTTG was 0.0616; that for CTAGCAAGGTGAACAAGGTCGTTGATTACTATTC was -0.0996.
On the same count and under the same terms, the value for CTACTAAGGTGAACAAGGTCGTTGATTACTATTC was 0.193; that for CGTCCAAGGTCAAAGTTCAGTGAAGAGATGACGG was 3.82.
Still for that read-out and setting: the value for TCTTGTAGATCAATAGAGGGTAAGAAAGTGCGCT was -0.251.
Sequence ATCGAAAGGTCGTGAGGTGCGTATACAGAAAGGC returned a PBM binding z-score of -0.157.
CCTATTAGTTGAGCATAAGGGCAACCGAAGCTCG returned a PBM binding z-score of 0.193.
Still for that read-out and setting: the value for TCTTGTAGATCAACAGGAGGTTAAAAAAGATCGA was 0.321; that for TGAATGAGGTTAAAGTTCAGGGAACGTGGCGTCG was 2.46.
For the sequence ATCTCTAGGTAAGACTCAATTCAGTGAAGAACGC, the PBM binding z-score was 0.559.
Same read-out and setting: the value for AGTCAAAGTTCATCTAGGTAACGTATGATATGCT was 5.49.
Turning to GCTATTAGTAGAAAGGGCAACCGAATGATTCTCG, the PBM binding z-score is -0.00158.
The same measure, in the same setting: the value for ATCCAAAGGTCGAAGGTGAGTATACCCACCCGAA was 0.34; that for TGAATGAGGTTATATGATCAGGGAACGTTGCAAA was -0.0351; that for CCTAGTTGGTCAGAAGGTCACACACCGGATATGA was 1.87.
Consider ATCTCTAGGTAAAAGTTCAGTGAATCCCGAGGAT, for which the PBM binding z-score is 1.16.
In turn, TCGAGTAGGTTAGTTGGGGCATTCAGCCAACATA gave a PBM binding z-score of -0.363.
The same measure, in the same setting: the value for TCTGCTAGGTCAGTTGGTCAGCTATCGAGCTGCC was -0.72; that for ACAGACAGGTGATGATGGTAACTCAGGCTATCAT was -0.0719.
On the same count and under the same terms, the value for TAGCATAGGTCATTGGGCCAGTATAGTACGCATC was 1.27.
With CCTACTTGGCCAAGGTCATTGATCAGTCAAAGCA, the PBM binding z-score is 1.93.
CCAGACAGGTGAGAAGGTCACTCAGCCTCGATTA came in with a PBM binding z-score of 0.729.
ACTAGTAGTTGACTTAGGGCAACCGATACGACGC gave a PBM binding z-score of -0.428.
Still for that read-out and setting: the value for ATCTCTAGGTAAGACTCAGTTCAGTGACGAACGC was 0.724; that for ATATATAGGTTATCGGGTCATTCAGTTTGCGCAT was 2.66; that for AGTCAATGTTCACTAGGTAACGTAAGATTCAGCT was -0.143.
For the sequence ACTACTTGGTCAGCTGAGGTCACACACAATTCGG, the PBM binding z-score stood at 3.15.
In turn, TCTCTGAGGACACGAAAGGTCAGAGCTCGACATC registered a PBM binding z-score of 3.1.
